Among the data in PubChem BioAssay are z-score and composite z-score values, retold here.

Test [1] can be described thus: compound effects on lung adenocarcinoma cell viability – A549, calcein-AM fluorescence, 48 h, basal, profiling panel (AID 1162). Further: test concentration not given here. Particulars: higher = more signal.
A short description of test [2]: compound effects on differentiated 3T3-L1 adipocyte viability – cell-based, 3T3-L1 adipocytes, calcein-AM fluorescence, 48 h, basal, profiling panel (AID 1163). Further: test concentration not given here. Particulars: 3T3-L1 adipocytes viability, higher = more signal.
The nature of test [3]: compound effects on hepatocellular carcinoma cell viability – HepG2, calcein-AM fluorescence, 48 h, basal, profiling panel (AID 1164). Further: test concentration not given here. As to conditions: higher = more signal.
Test [4] is described as follows: compound effects on multiple myeloma cell viability – MM1S, calcein-AM fluorescence, 48 h, basal, profiling panel (AID 1165). Further: test concentration not given here. As to conditions: higher = more signal.
The nature of test [5]: calcein-AM signal in unstimulated myeloma cells – cell-based, calcein-AM fluorescence, 48 h, PK04 Diversity Set, profiling panel (AID 1166).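 Further: cells grown under basal conditions without added stimulus; test concentration not given here.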 Particulars: RPMI8226 myeloma viability, higher = more signal.
Test [6] is described as follows: JC-1 mitochondrial signal, unstimulated HepG2 cells – cell-based, JC-1 fluorescence, 24 h, 100 nL compound, profiling panel (AID 1167). Further: test concentration not given here. As to conditions: HepG2 mitochondrial potential, higher = more signal.
Test [7] in a line: JC-1 mitochondrial signal, unstimulated adipocytes – cell-based, JC-1 fluorescence, 3T3-L1 adipocytes, 24 h, 100 nL compound, profiling panel (AID 1168). Further: test concentration not given here. As to conditions: JC-1 mitochondrial fluorescence, higher = more signal, called active from +8 up or from −8 down.
Test [8] in a line: JC-1 mitochondrial signal, unstimulated myeloma cells – cell-based, JC-1 fluorescence, RPMI8226, 24 h, 100 nL compound, profiling panel (AID 1169). Further: test concentration not given here. As to conditions: JC-1 mitochondrial potential fluorescence, higher = more signal.
The nature of test [9]: JC-1 mitochondrial signal, unstimulated MM1S myeloma – cell-based, JC-1 fluorescence, 24 h, 100 nL compound, profiling panel (AID 1170). Further: test concentration not given here. Particulars: MM1S mitochondrial potential, higher = more signal.
Test [10] in a line: resazurin metabolic signal in A549 cells – cell-based, resazurin fluorescence, 24 h, PK04 Diversity Set, profiling panel (AID 1171). Further: test concentration not given here. Particulars: A549 viability, higher = more signal, called active from +8 up or from −8 down.
Test [11] is described as follows: resazurin metabolic signal in HepG2 cells – cell-based, resazurin fluorescence, 24 h, PK04 Diversity Set, profiling panel (AID 1172). Further: test concentration not given here. Particulars: HepG2 viability, higher = more signal. (In general: Resazurin is reduced to fluorescent resorufin, in cell work by metabolically active cells.)
Test [12] can be described thus: budding yeast growth changes without added modifier – OD600, strain BY4716, 24 h, basal condition, primary screen (AID 1173). Particulars: S. cerevisiae BY4716 growth, OD600, 24 h; higher = more signal, called active from +8 up or from −8 down.
A short description of test [13]: viability profiling in MM1S myeloma cells – cell-based, resazurin fluorescence, basal, 24 h, PK04 Diversity Set, profiling panel (AID 1174). Further: test concentration not given here. Particulars: higher = more signal, called active from +8 up or from −8 down.
Test [14] deals with Dihydroorotate dehydrogenase (quinone), mitochondrial (Plasmodium falciparum (isolate 3D7)) (UniProt Q08210). The test is described as follows: inhibition of P. falciparum DHODH – biochemical, C-terminal His tag, absorbance 600 nm, primary screen (AID 1175).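 Further: recombinant parasite enzyme with a five histidine tag at its C terminus; test concentration not given here.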 As to conditions: PfDHODH enzyme, DCIP absorbance 600 nm; higher = more signal, called active from +8 up or from −8 down.

Test [15] in a line: inhibition of PAO1 biofilm formation – strain PAO1, LB-PBS medium, absorbance 600 nm, primary screen (AID 1176). Further: test concentration not given here. Particulars: P. aeruginosa PAO1 growth/biofilm, A600, 12 h; higher = more signal.
A short description of test [16]: growth modulation of vineyard yeast isolate – strain RM11-1a, OD600, basal, 24 h, primary screen (AID 1177).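 Further: cultures grown under basal conditions with no added stressor; test concentration not given here.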 As to conditions: S. cerevisiae RM11-1a growth, OD600, 24 h; higher = more signal, called active from +8 up or from −8 down.
The nature of test [17]: growth of efflux-deficient E. coli DRC39 – strain DRC39, OD650, 24 h, E. coli filamentation inducers, primary screen (AID 1178).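 Further: growth measured as culture turbidity by optical density at 650 nm; test concentration not given here.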 Particulars: E. coli DRC39 acrAB, higher = more signal, called active from +8 up or from −8 down.
Test [18] in a line: growth of efflux-deficient E. coli DRC39 – strain DRC39, OD650, 48 h, E. coli filamentation inducers, primary screen (AID 1179).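 Further: screen aims at cell division blockers that make cells filament.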 Particulars: E. coli DRC39 delta-acrAB growth, higher = more signal, called active from +8 up or from −8 down.
A short description of test [19]: viability profiling in RPMI8226 myeloma cells – cell-based, resazurin fluorescence, basal, 24 h, PK04 Diversity Set, profiling panel (AID 1180).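 Further: RPMI8826 multiple myeloma cell line at 5000 cells per well; test concentration not given here.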 As to conditions: higher = more signal.
Test [20] addresses E3 ubiquitin-protein ligase XIAP (Homo sapiens) (UniProt P98170). The test is described as follows: small molecules binding XIAP protein – biophysical, small-molecule microarray, fluorescence 635 nm, primary screen (AID 1181).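 Further: score merges 667 nm emission and signal to noise over triplicate slides.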 As to conditions: higher = more signal.

Structures are written as SMILES. Calls of active or inactive are those of the source. Unless noted, how the calls were made is not given here.

Chain of E3 ubiquitin-protein ligase XIAP (Homo sapiens) (P98170 whole entry, looked up): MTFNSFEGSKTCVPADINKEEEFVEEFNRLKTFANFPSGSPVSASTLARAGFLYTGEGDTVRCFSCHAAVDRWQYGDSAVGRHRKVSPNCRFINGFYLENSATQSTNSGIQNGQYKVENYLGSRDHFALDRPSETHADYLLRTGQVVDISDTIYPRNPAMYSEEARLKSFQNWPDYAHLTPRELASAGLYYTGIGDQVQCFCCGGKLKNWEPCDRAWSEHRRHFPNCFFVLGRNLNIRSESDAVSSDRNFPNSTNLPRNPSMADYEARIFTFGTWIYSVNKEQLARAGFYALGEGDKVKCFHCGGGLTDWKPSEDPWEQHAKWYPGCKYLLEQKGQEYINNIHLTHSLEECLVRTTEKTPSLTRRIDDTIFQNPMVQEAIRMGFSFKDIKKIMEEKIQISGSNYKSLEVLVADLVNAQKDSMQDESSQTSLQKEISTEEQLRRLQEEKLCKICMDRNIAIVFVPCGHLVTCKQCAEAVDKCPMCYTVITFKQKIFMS
Chain of Dihydroorotate dehydrogenase (quinone), mitochondrial (Plasmodium falciparum (isolate 3D7)) (Q08210 whole entry, looked up): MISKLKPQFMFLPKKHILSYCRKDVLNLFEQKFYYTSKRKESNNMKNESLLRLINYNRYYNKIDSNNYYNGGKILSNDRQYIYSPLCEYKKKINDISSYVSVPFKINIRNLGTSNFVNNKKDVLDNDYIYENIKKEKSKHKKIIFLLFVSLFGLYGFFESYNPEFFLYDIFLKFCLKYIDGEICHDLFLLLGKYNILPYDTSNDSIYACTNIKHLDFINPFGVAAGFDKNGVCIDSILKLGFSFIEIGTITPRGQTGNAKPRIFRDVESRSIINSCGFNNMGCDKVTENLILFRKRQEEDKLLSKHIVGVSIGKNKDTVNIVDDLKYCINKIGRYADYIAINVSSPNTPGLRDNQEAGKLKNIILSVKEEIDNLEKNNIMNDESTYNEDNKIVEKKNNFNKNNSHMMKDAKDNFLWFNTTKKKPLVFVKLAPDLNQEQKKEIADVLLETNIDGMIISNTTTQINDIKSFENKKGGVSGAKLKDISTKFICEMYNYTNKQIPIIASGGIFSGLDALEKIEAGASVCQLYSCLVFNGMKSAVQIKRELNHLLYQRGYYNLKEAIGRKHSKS

On to `O=C1C2C=CC(C(O)Cc3ccccc3)N(Nc3ccc([N+](=O)[O-])cc3)C2C(=O)N1c1ccccc1` (centres undefined), for which the z-score in test [1] was -0.356; in test [2] it was -0.116; in test [3], 0.0181; in test [4], 0.568; in test [5] it was -0.0631; in [6], -1.36. Besides, the z-score is 0.0226 (inactive) in [7]; 0.517 in test [8]; -0.876 in [9]; 0.007 (inactive) in [10]; -0.346 in test [11]; -0.168 (inactive) in test [12]. Further, the z-score in test [13] is -0.824 (inactive); in test [15], 0.946 (inactive); in test [16] it was -0.518 (inactive); in test [17] it was -1.22 (inactive); in test [18] it was 0.0196 (inactive); in [19], -0.358. The composite z-score in test [14] was -0.75 (inactive); in test [20] it was 0.202.
With `COCCOC(=O)N1C(=O)[C@@]2(c3cc(C#CC4=CCCCC4)ccc31)[C@H](c1ccc(O)cc1)N1[C@H](c3ccccc3)[C@H](c3ccccc3)OC(=O)[C@H]1[C@@H]2C(=O)N1CCCCCCC1`, the z-score in test [1] is 1.43; in [2], 1.06; in test [3], 0.0785; in test [4] it was -0.278; in [5], -0.641; in test [6] it was -0.926. The z-score was 1.37 (inactive) in test [7]; -0.247 in test [8]; 0.12 in test [9]; 0.676 (inactive) in test [10]; 0.32 in [11]; -0.615 (inactive) in test [12]. Also, the z-score in test [13] was 1.17 (inactive); in test [15] it was 1.35 (inactive); in [16] it was 0.19 (inactive); in test [17] it was 0.15 (inactive); in [18] it was 1.29 (inactive); in test [19], 0.768. Also, the composite z-score was 0.104 (inactive) in test [14] and -0.445 in test [20].
For the compound `CN1C(=O)C2C=CC(C(O)c3ccc(N(C)C)cc3)N(Nc3ccc([N+](=O)[O-])cc3[N+](=O)[O-])C2C1=O` (centres undefined), the z-score in [1] was 1.09; in [2], -0.459; in [3], -0.0167; in test [4] it was -0.126; in test [5], -0.4; in [6] it was -0.672. Moreover, the z-score in test [7] was -1.06 (inactive); in test [8] it was 0.0429; in test [9], -0.0883; in [10], 0.0697 (inactive); in test [11] it was 0.183; in test [12], 0.111 (inactive). In addition, the z-score was -0.355 (inactive) in [13]; 0.558 (inactive) in test [15]; -0.29 (inactive) in test [16]; -0.243 (inactive) in test [17]; -0.411 (inactive) in [18]; 0.236 in [19]. Moreover, the composite z-score in [14] is -0.548 (inactive); in [20], -0.0023.
Consider `CCOC(=O)C1=C[C@@H](c2ccccc2)N(S(=O)(=O)c2ccc(C)cc2)[C@H]1c1ccc(F)cc1`, for which the z-score in [1] is -1.39; in test [2], -0.498; in [3], -2.67; in [4] it was -2.06; in test [5] it was -1.34; in test [6], 2.45. The z-score is -1.16 (inactive) in test [7]; -0.118 in test [8]; -0.00719 in test [9]; 1.04 (inactive) in [10]; -0.296 in test [11]; 1.87 (inactive) in test [12]. The z-score in test [13] is -0.648 (inactive); in test [15], 0.216 (inactive); in test [16], 2.33 (inactive); in test [17], -0.213 (inactive); in test [18], -0.283 (inactive); in [19], -2.21. The composite z-score is -0.102 (inactive) in test [14] and 0.155 in test [20].
`Cc1ccc(S(=O)(=O)N2[C@@H](c3ccccc3)C(C(=O)O)=CC[C@H]2c2ccccc2)cc1`: the z-score in [1] was -0.0225; in test [2] it was -0.426; in test [3], -0.335; in test [4] it was -0.107; in [5] it was -1.25; in test [6] it was -0.923. Moreover, the z-score was -0.17 (inactive) in [7]; 0.621 in [8]; 0.675 in test [9]; -1.08 (inactive) in test [10]; -1.18 in test [11]; 0.131 (inactive) in [12]. Besides, the z-score in test [13] is -2.14 (inactive); in [15], -0.0727 (inactive); in test [16] it was 0.256 (inactive); in test [17], -0.992 (inactive); in test [18], -1.25 (inactive); in test [19], -1.8. Besides, the composite z-score in test [14] is 1.03 (inactive); in test [20] it was 0.261.
Consider `CC[C@H]1C2=C3C(CC[C@H]4C(OC)OC[C@](C)([C@@H]34)N(C(=O)OC(C)(C)C)C2)C(CO)C1CO` (some centres undefined), for which the z-score in test [1] is -0.499; in test [2], 0.561; in test [3] it was 0.656; in [4], 1; in test [5], 0.586; in test [6], -0.528. Further, the z-score in test [7] was 0.0846 (inactive); in test [8], -0.38; in test [9], -1.26; in test [10], -1.28 (inactive); in [11] it was -0.453; in [12], 0.145 (inactive). The z-score in [13] was -0.713 (inactive); in [15] it was 0.452 (inactive); in test [16] it was -0.681 (inactive); in [17], -0.0328 (inactive); in test [18], 0.753 (inactive); in test [19], -0.141. Moreover, the composite z-score in test [14] was -0.929 (inactive); in [20], 0.26.
Regarding `C=CC(=O)O[C@@H](Cc1ccccc1)[C@H]1C2C=CCCC=C2CN1Cc1cccc(Cl)c1` (some centres undefined), the z-score in test [1] is 1.07; in test [2] it was 0.392; in test [3] it was 0.216; in [4], -3.14; in test [5], -2.84; in test [6], 0.687. Further, the z-score was 0.0156 (inactive) in test [7]; -0.233 in test [8]; 0.453 in test [9]; 1.11 (inactive) in test [10]; 1.36 in test [11]; -2.29 (inactive) in test [12]. In addition, the z-score in [13] is 0.399 (inactive); in test [16] it was -0.718 (inactive); in [17], 2.63 (inactive); in test [18], 0.338 (inactive); in test [19] it was 1.26. Moreover, the composite z-score in [14] is 0.566 (inactive); in test [20], 0.348.
Take `C=CC[C@@]1(C(=O)NCC(O)CO)N=C(c2ccc(OCCCO)cc2)O[C@@H]1c1ccccc1CN=[N+]=[N-]` (some centres undefined): the z-score was 2.22 in [1]; 0.0076 in [2]; 0.816 in test [3]; 0.92 in test [4]; 0.0295 in test [5]; 1.41 in test [6]. In addition, the z-score in test [7] was 1.62 (inactive); in test [8], -0.153; in test [9], -0.873; in [10], 0.047 (inactive); in test [11] it was -0.192; in test [12], -1.14 (inactive). Also, the z-score in test [13] is -0.754 (inactive); in test [15] it was 0.385 (inactive); in [16], -0.0334 (inactive); in [17] it was 0.613 (inactive); in [18], 1.52 (inactive); in test [19] it was 0.516. Further, the results for the composite z-score in [14] and in test [20] were 0.592 (inactive) and 0.254, respectively.
Take `CC(=O)NCCCC[C@@H]1NC(=O)[C@@H]2C[C@H](C(=O)NCc3ccc(F)cc3)[C@H](c3cccc(OCCO)c3)N2C1=O`: the z-score in test [1] is 0.53; in [2], 0.0222; in test [3] it was 0.64; in test [4], -0.0893; in test [5], -0.12; in [6], -0.0575. In addition, the z-score was -0.568 (inactive) in test [7]; -0.3 in test [8]; -0.513 in test [9]; -0.12 (inactive) in test [10]; -0.352 in test [11]; 0.473 (inactive) in test [12]. Further, the z-score in test [13] is 0.0366 (inactive); in test [15], 0.298 (inactive); in [16] it was 0.625 (inactive); in test [17], -0.34 (inactive); in test [18], -0.17 (inactive); in test [19], 0.168. The composite z-score in test [14] was -0.79 (inactive); in test [20], -0.335.
